IP6K1 inhibitor: inhibitors of human IP6K1; Q92551; IP6K1 kinase, ADP-Glo luminescence, 2 h; hits give low values; activity change, % (series mostly up to about 58 µM); 0.81% of 140,000 active; AID 1645851; in the data active means activity change below about -25%; further: on the % scale 0 is the no-effect control and ±100 the full control effect
Target sequence (Q92551 whole entry, looked up): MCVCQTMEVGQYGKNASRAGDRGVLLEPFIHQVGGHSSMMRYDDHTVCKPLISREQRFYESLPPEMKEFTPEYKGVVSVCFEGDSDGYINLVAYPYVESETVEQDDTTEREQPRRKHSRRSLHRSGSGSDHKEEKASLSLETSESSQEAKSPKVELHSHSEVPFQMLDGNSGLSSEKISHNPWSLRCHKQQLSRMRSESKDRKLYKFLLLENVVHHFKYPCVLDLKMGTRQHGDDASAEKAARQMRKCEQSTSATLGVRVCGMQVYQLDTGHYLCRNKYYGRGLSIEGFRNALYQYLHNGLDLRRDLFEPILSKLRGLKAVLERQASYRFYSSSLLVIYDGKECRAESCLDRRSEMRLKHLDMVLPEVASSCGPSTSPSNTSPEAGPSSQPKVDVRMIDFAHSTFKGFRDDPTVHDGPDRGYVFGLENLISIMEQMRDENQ
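ADP-Glo luminescence measures ADP made by human IP6K1 during a 2 h RT reaction with ATP/IP6 (mix at 1.3 mM/130 uM); top library doses 57.5 and 19.1 uM final.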
KDM5B inh: blocks human KDM5B histone demethylase activity; KDM5B demethylase, FDH-coupled NADH fluorescence (FDH is formaldehyde dehydrogenase); 2.6% of 220,000 active; Q9UGL1; Potency, µM (series often up to 57.7 µM), actives largely listed as inhibitors; active means well fitted inhibition curve with a large enough effect; inconclusive means small, poorly fitted or top-dose-only effect; inactive means no such curve, though single readings can be large or run the other way; further: potency means the concentration at half of the fitted maximal effect; 0% is about no effect; nearly all actives have a fitted effect of over 70% in size
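Coupled FDH/NAD⁺ fluorescence readout. KDM5BΔAP 200 nM final; compound titration, 10 min RT preincubation; substrate mix 12.5 µM H3K4me3, 25 µM 2-OG, 50 µM Fe(II), 100 µM ascorbate, 0.25 mM NAD⁺, 0.25 U/mL FDH; ΔRFU over 30 min.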
Numbers without * were called inactive; i = inactive; u = inconclusive; x = no result given; ! = not confirmed by another sample. Hits are enriched below; roughly 2.7% of the tested compounds scored in any of these assays.

SMILES | IP6K1 inhibitor | KDM5B inh
CN(C)CC(=O)N1C[C@@H]2C[C@H](C1)c1ccc(-c3ccccc3CN3CCOCC3)c(=O)n1C2 | 7 | 18µM*
Cc1ccc(CNC(=O)c2ccc(-c3nnc4ccc(NC(=O)C5CCC5)cn34)cc2)cc1 | 6 | u
O=C(COC(=O)c1ccc(S(=O)(=O)NCc2ccco2)cc1)c1ccc(F)cc1 | x | i
CN(C)C[C@@H]1CN(Cc2ccccc2)C[C@H]1NC(=O)c1cccs1 | 0 | x
COc1ccc2[nH]c3c(c2c1)CCNC31CCN(Cc2ccc(F)cc2F)CC1 | 4 | 11µM*
Cc1cc(C)c2c(C(=O)N3CCN(C)C4(CCN(C)CC4)C3)cc(C)nc2c1 | 46 | 25µM*
COc1ccc(CN2Cc3[nH]cnc3C[C@H]2C(=O)N(C)Cc2ccccc2)c2ccccc12 | -7 | i
CS(=O)(=O)c1ccc(-c2cnc([C@@H]3COCCN3Cc3ccc(Cl)cc3)[nH]2)cc1 | 0 | u
Cn1ncc2c(C(=O)NCCNC(=O)OC(C)(C)C)cc(-c3ccccc3C(F)(F)F)nc21 | -1 | x
CC(=O)NCC(=O)N1Cc2ccccc2CC2(CCCCN2CC2CCCC2)C1 (stereo unspecified) | -9 | u
S=C(Nc1ccccc1)N[C@H]1CO[C@H]2[C@@H]1OC[C@@H]2Nc1nccc(-c2ccco2)n1 | 4 | 25µM*
CN(C)c1ccc(CN2C[C@@H](CN3CCCCC3)[C@@H](CO)C2)cn1 | 0 | 28µM*
CC(=O)N1CCN(c2cncc(C(=O)N3CCOCC3)n2)CC(O)C1 (stereo unspecified) | 10 | 22µM*
O=C(O)c1ccccc1C(=O)N[C@H]1CO[C@H]2[C@@H]1OC[C@@H]2n1nnnc1Oc1ccc2c(c1)OCO2 | 12 | i
COCCCNc1ncccc1-c1cc(-c2ccccc2)nc2c(C)noc12 | -13 | 40µM*
CCCN(CCC)CCCNC(=O)Cn1cnc2sc(C)c(S(=O)(=O)N3CCC(C)CC3)c2c1=O | 27 | i
CC1(CNc2ccccc2)COc2ccc(C(=O)NCCc3ccccc3)cc2N1 (stereo unspecified) | -13 | u
CCC(C(=O)NCc1nnc2ccc(-c3ccccc3)nn12)c1ccccc1 (stereo unspecified) | 40 | 22µM*
Fc1ccc(-c2cc3c(cn2)CN(Cc2ccncc2)CCN3)cc1Cl | 0 | 35µM*
COc1ccc(C)cc1NC(=O)N1CCCC2(C1)Nc1cccnc1NC2=NC1CCCC1 (stereo unspecified) | 4 | 28µM*
O=C(CC12CC3CC(CC(Br)(C3)C1)C2)OCc1cc([N+](=O)[O-])cc2c1OCOC2 | x | i
Cc1cccc(C)c1-c1nc(C(=O)NCc2cccnc2)n2ccccc12 | 37 | 25µM*
NS(=O)(=O)c1ccc(N/N=C/c2c(F)cccc2Cl)c([N+](=O)[O-])c1 | x | i
Cc1ccc(N2CC(c3noc(-c4ccc5c(c4)OCO5)n3)CC2=O)cc1 (stereo unspecified) | 13 | 32µM*
O=C(Nc1ccccc1C(F)(F)F)c1nc2ccccc2nc1N1CCOCC1 | x | i
SMILES | IP6K1 inhibitor | KDM5B inh
Cc1nn(-c2ccccc2)c2c1C(C)N(C1CCCN(C(=O)Nc3ccc(Cl)cc3)C1)C2=O (stereo unspecified) | 9 | x
COc1ccccc1-c1cc(C(=O)Nc2cccc(C(F)(F)F)c2)c2cnn(C)c2n1 | 1 | x
CCOC(=O)Cc1nnc(SC(C)C(=O)Nc2ccc(F)c(F)c2)n1Cc1ccccc1 (stereo unspecified) | x | i
Cc1ccccc1C(=O)NCc1nnc2c(-c3nc(C(C)C)no3)cccn12 | 1 | u
COc1ccc(OCC(O)CN2CCC(=O)N(CC3CC3)Cc3cc4c(cc32)OCO4)cc1 (stereo unspecified) | 10 | x
Cc1cn2nc(C(=O)N3CCC(NC(=O)c4ccccc4F)CC3)cc2c(=O)[nH]1 | 0 | u
CC1CCCC(C)N1C(=O)c1ccc2nc(-c3ccnc(Cl)c3)oc2c1 (stereo unspecified) | 14 | x
Cc1noc(-c2ccco2)c1C(=O)NCCC(c1ccccc1)c1ccccc1 | 18 | u
CCOC(=O)C1=CN(c2ccc(F)cc2)C=C(C(=O)OCC)C1c1ccc2c(c1)OCO2 | x | i
CCc1ccc(C(=O)NCCn2ccn3nc(-c4ccc(F)cc4)cc3c2=O)cc1 | -11 | i
COc1ccc(-c2ccc3nnc(CNC(=O)Cc4cccc(F)c4)n3n2)cc1 | 2 | u
Cn1ccc2c(C(=O)NCc3cccnc3)nc(-c3ccccc3C#N)cc21 | -7 | 13µM*
CCCCCn1cnc2c1c(=O)n(C)c(=O)n2C | x | i
CCN1C(C(=O)c2ccccc2)=C(OC(=O)C(C)C)c2ccccc2S1(=O)=O | -3 | u
Cc1cc2c(-c3cccc(S(C)(=O)=O)c3)nc(-c3c(C)noc3C)cc2[nH]1 | -18 | 35µM*
Cc1cc(C)cc(CCC(=O)N2CCN(c3ccc(C#N)cn3)CC2)c1 | -15 | u
CN(Cc1ccc(F)cc1)c1ccc2ncc(Nc3ccncc3)n2n1 | -6 | u
NNC(=O)c1cc(N)cc([N+](=O)[O-])c1 | x | i
O=C(COC(=O)c1cc(Cl)ccc1[N+](=O)[O-])c1ccc(C2CCCCC2)cc1 | x | i
FC(F)(F)c1cccc(-c2noc(-c3ccc(NCCN4CCOCC4)nc3)n2)c1 | 14 | u
CCC(C)(C(=O)NC1CCCCC1)N(C(=O)CNC(=O)c1ccccc1)c1ccccc1 (stereo unspecified) | x | i
CC(=O)N1CCN(C(C(=O)O)c2cn(CC(=O)O)c3ccccc23)CC1 (stereo unspecified) | x | i
C[C@@H]1CN(C(=O)c2cnc3sccn3c2=O)C[C@@]1(O)C1CCC1 | -4 | u
CCN(CC)CCNc1nc2c(c(=O)n(C)c(=O)n2C)n1Cc1ccc(Cl)cc1Cl | x | i
COc1cccc(C(=O)N[C@@H]2CN(c3ncccn3)C[C@H]2CN(C)C)c1 | 8 | 32µM*
SMILES | IP6K1 inhibitor | KDM5B inh
CN1[C@@H](CCC(=O)N2CCN(c3ccccc3)CC2)CNC(=O)[C@@H]2[C@H]1CCN2Cc1ccc(F)cc1 | 1 | i
COCCNC(=O)C[C@@H]1C[C@@H](C(C)C)[C@H](CNS(=O)(=O)c2ccc(OC)cc2)C=C1C | -1 | 22µM*
CC(C)n1cnnc1-c1nn(C)c2c1CN(C(=O)Cc1c[nH]c3ccccc13)CC2 | -7 | 20µM*
CN1CCC2(C1)CN(CC1CCOCC1)c1ccc(C(=O)NCCc3ccccc3)cc12 (stereo unspecified) | -6 | 32µM*
c1ccc(-c2nc3ncccc3[nH]2)cc1 | 9 | 32µM*!
CC(C)Nc1ccc2nnc(-c3ccccn3)n2n1 | 13 | u
CCOC(=O)c1ccc(NC(=O)CSc2ncc(S(=O)(=O)c3ccc(C)c(Cl)c3)c(=O)[nH]2)cc1 | -49* | i
COCCN1Cc2ccc(NCc3ccccc3)nc2C(C)(C(=O)Nc2ccccc2)C1 (stereo unspecified) | 5 | u
Cc1cc(C)c2oc(-c3cccc(NC(=O)c4ccco4)c3)nc2c1 | -1 | u
CCc1ccc(NC(=O)c2ccc3nc(C(C)C)oc3c2)cc1 | -19 | i
Cc1nc(C)n(CCCNc2nccc(-c3ccccn3)n2)n1 | 0 | 22µM*
Cc1ncc(CC(=O)NCc2ccc3[nH]c(-c4ccccc4F)c(C)c3c2)c(=O)[nH]1 | -5 | u
CC(C)Cn1c(=O)c(C(=O)NCc2cccs2)nc2cccnc21 | 12 | x
CCNC(=S)Nc1cccc(Cl)c1Cl | x | i
CC(CO)Nc1ncnc2c1CN(C1CCCNC1)C(=O)CN2C (stereo unspecified) | -5 | u
COc1ccc(C(=O)N2CCCC3(C2)Nc2cccnc2NC3=NCc2ccccc2)cn1 (stereo unspecified) | 14 | u
Cc1ccc(C)c(NC(=O)CN2CCN(S(=O)(=O)c3cccs3)CC2)c1 | x | i
CC(=O)Nc1ccc(Nc2ncnc3c2cnn3C)cc1 | -3 | i
Cc1ccc(-c2noc(COC(=O)Cc3n[nH]c(=O)c4ccccc34)n2)cc1 | x | i
O=C(C1CCN(c2nccc(Nc3ccccc3Cl)n2)CC1)N1CCC(c2ncccn2)CC1 | 7 | x

Screening data: PubChem BioAssay, National Center for Advancing Translational Sciences (NCATS)
